From PubChem BioAssay (NCATS)
Values without a mark were called inactive. Results filed as inconclusive are left out. The source made the active and inactive calls. Unless noted, calls come from the whole dose curve; as a rule, active = well fitted curve in either direction with a large enough effect (not every such curve was filed as active); inconclusive = small, poorly fitted or top-dose-only effect, or another doubt; inactive = flat fitted curve, though single readings scatter.

How the values were obtained:
[1] = target: Lysosomal acid glucosylceramidase (Homo sapiens) (UniProt P04062); assay: Glucocerebrosidase-p2 (AID 348; in the data active = potency below about 10 µM; note: potency is the fitted concentration of half-maximal effect); conditions: purified GBA, blue fluorogenic substrate, 40 min
How it was run: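 Compounds titrated from 0.6 nM upwards against 0.2 nM enzyme in pH 5.9 citric acid/KH2PO4, taurocholate, tween-20; blue fluorogenic substrate 80 uM, 40 min room temperature, stopped and read Ex 365/Em 440 for AC50.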

[2] = AP1 Signaling Pathway (AID 357); conditions: ME-180 AP-1-bla reporter, EGF-induced, beta-lactamase ratio, 5 h; at 7.69 µM (top of the series) unless noted; note: % is set by controls: 0 for no effect and ±100 for the full control effect
How it was run: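 ME-180 cells with beta-lactamase reporter under AP-1 response element, stimulated with EC50 EGF; compounds tested in titration series, 5 h at 37 °C. CCF4 substrate added 2.5 h at room temperature; 460/530 nm emission ratio gave %activity and AC50.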

[3] = target: Glucocorticoid receptor (Homo sapiens) (UniProt P04150); assay: GR-GFP Redistribution (AID 450;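 active = compounds whose dose series gives a full or clear partial fitted curve of increased nuclear translocation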; note: potency is the fitted concentration of half-maximal effect); conditions: U2OS GR-GFP nuclear translocation, laser cytometry, 2 h
[4] = target: Mitogen-activated protein kinase 10 (Mus musculus) (UniProt Q61831); assay: JNK3 AlphaScreen Assay (AID 530); conditions: JNK3 lysate, c-Jun phosphorylation; series mostly up to 11.4 µM;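 note: kinase came from lysate of stimulated human HepG2 cells; signal reports phosphorylation of biotinylated GST-cJun 1-79 at Ser73 with 10 µM ATP; % is set by controls: 0 for no effect and ±100 for the full control effect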
How it was run: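 Pre-activated (IL-1β/TNFα) JNK3 in HepG2 lysates phosphorylates biotin-GST-cJun(1-79), 10 uM ATP; anti-phospho-cJun(Ser73) AlphaScreen read at room temperature, pH 7.6 Tris buffer. Compounds pre-incubated 15 min as titrations.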

[5] = target: 3',5'-cyclic-AMP phosphodiesterase 4B (Homo sapiens) (UniProt Q07343); assay: qHTS Assay for Inhibitors of PDE-IV (AID 607; active = well fitted activation curve with a large enough effect in the main read-out, with a control signal flat, not every such curve was filed as active; note: % of control where 0% means no effect); conditions: HEK293 ACTOne CNG channel cells, membrane potential fluorescence; series mostly up to 22.9 µM
How it was run: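 Cell-based read-out of cAMP via a modified cyclic nucleotide-gated channel and membrane potential dye (535/590 nm) in HEK293 cells expressing PDE4 endogenously. Compounds tested up to 22.9 uM final; 100 uM RO 20-1724 reference.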

[6] = target: Cytochrome P450 2C9 (Homo sapiens) (UniProt P11712); assay: qHTS Assay for Inhibitors and Substrates of Cytochrome P450 2C9 (AID 883; active = well fitted curve in the direction sought with a large enough effect; an effect the other way counts as inactive or inconclusive; note: potency is the fitted concentration of half-maximal effect; nearly all actives have a fitted effect of over 60% in size); conditions: recombinant CYP2C9, luciferin-H luminescence, 60 min; series mostly up to 11.4 µM
How it was run: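 Human CYP2C9 (10nM) with Luciferin-H at 100uM (its KM) in 25mM KPO4; compound preincubated 10 min at 37C, then NADPH regeneration for 60 min at 37C. Luciferin read by luminescence after detection reagent; normalized to 57uM sulphaphenazole as full inhibition.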

[7] = target: Cytochrome P450 3A4 (Homo sapiens) (UniProt P08684); assay: qHTS Assay for Activators of Cytochrome P450 3A4 (AID 885; active = well fitted curve in the direction sought with a large enough effect; an effect the other way counts as inactive or inconclusive; note: nearly all actives have a fitted effect of over 65% in size); conditions: recombinant CYP3A4, Luciferin-PPXE luminescence, 60 min; series mostly up to 11.4 µM
How it was run: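 Signal was normalized against complete inhibition by 57 uM ketoconazole. The reaction used 20nM CYP3A4 with 25uM Luciferin-PPXE, 10-min compound preincubation and a 60-min NADPH-supported step at RT.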

[8] = target: Cytochrome P450 2C19 (Homo sapiens) (UniProt P33261); assay: qHTS Assay for Inhibitors and Substrates of Cytochrome P450 2C19 (AID 899; active = well fitted curve in the direction sought with a large enough effect; an effect the other way counts as inactive or inconclusive; note: potency is the fitted concentration of half-maximal effect; nearly all actives have a fitted effect of over 60% in size); conditions: recombinant CYP2C19, luciferin-H EGE luminescence; series mostly up to 11.4 µM
How it was run: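 5 nM human CYP2C19 with 10uM Luciferin-H EGE (at KM) in 50mM KPO4, compound preincubated 10 min at 37C, then NADPH regeneration for 60 min at 37C. Luciferin read by luminescence after detection reagent; normalized to 57uM ketoconazole as full inhibition.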

[9] = target: Cytochrome P450 1A2 (Homo sapiens) (UniProt P05177); assay: p450-cyp1a2 (AID 410; calls by dose curve; note: potency is the fitted concentration of half-maximal effect;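 for activity change, negative = inhibition: -100% = full effect of reference inhibitor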); conditions: recombinant CYP1A2, luciferin-ME demethylation, luminescence; series mostly up to 11.4 µM
How it was run: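 20nM CYP1A2 with 100uM Luciferin-ME (at Km) in 100mM KPO4; compound preincubated 10 min, NADPH regeneration added, 60 min at room temperature. Luciferin quantified by luminescence after detection reagent; normalized to 57 uM furafylline.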

[10] = NFAT Signaling Pathway (AID 444); conditions: Jurkat NFAT-bla M1, carbachol, beta-lactamase ratio, 5 h; at 7.69 µM (top of the series) unless noted;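 note: carbachol stimulus at about its EC50 of 1 µM final; % is set by controls: 0 for no effect and ±100 for the full control effect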
How it was run: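 Jurkat cells with NFAT-driven β-lactamase reporter and co-expressed M1 receptor, stimulated with carbachol (final 1 uM, ~EC50), compound titration, 5 h at 37 °C. CCF4 loaded 1 h at RT; 460/530 nm ratio gave %activity and AC50.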

[11] = Stat Signaling Pathway (AID 446); conditions: ME-180 SIE beta-lactamase reporter, IL-6 stimulated, 5 h; at 7.69 µM (top of the series) unless noted;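 note: ME-180 cervical cancer cells given 40 pM IL-6 alongside compound; SIE-controlled beta-lactamase reporter measured as 460/530 nm FRET emission ratio; % is set by controls: 0 for no effect and ±100 for the full control effect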
How it was run: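 Reporter line: ME-180 cervical carcinoma, SIE-beta-lactamase. Treatment: compound with 40 pM IL-6, 5 hrs, 37 C, in low-serum OPTI-MEM with 10 mM HEPES pH 7.3. Detection: 460/530 nm fluorescence.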

[12] = target: Glucocorticoid receptor (Homo sapiens) (UniProt P04150); assay: GR-EFC Redistribution (AID 451; calls by dose curve; note: potency is the fitted concentration of half-maximal effect); conditions: CHO-K1 GR-EFC translocation, beta-gal luminescence, 2 h
How it was run: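 CHO-K1 cells expressing nuclear EA and GR-ED fragments of b-gal; compounds titrated up to 46 uM final, 2 h at 37 C. GR nuclear translocation read as complemented b-gal luminescence after 1 h RT detection.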

3',5'-cyclic-AMP phosphodiesterase 4B (Homo sapiens), sequence (Q07343 whole entry, looked up): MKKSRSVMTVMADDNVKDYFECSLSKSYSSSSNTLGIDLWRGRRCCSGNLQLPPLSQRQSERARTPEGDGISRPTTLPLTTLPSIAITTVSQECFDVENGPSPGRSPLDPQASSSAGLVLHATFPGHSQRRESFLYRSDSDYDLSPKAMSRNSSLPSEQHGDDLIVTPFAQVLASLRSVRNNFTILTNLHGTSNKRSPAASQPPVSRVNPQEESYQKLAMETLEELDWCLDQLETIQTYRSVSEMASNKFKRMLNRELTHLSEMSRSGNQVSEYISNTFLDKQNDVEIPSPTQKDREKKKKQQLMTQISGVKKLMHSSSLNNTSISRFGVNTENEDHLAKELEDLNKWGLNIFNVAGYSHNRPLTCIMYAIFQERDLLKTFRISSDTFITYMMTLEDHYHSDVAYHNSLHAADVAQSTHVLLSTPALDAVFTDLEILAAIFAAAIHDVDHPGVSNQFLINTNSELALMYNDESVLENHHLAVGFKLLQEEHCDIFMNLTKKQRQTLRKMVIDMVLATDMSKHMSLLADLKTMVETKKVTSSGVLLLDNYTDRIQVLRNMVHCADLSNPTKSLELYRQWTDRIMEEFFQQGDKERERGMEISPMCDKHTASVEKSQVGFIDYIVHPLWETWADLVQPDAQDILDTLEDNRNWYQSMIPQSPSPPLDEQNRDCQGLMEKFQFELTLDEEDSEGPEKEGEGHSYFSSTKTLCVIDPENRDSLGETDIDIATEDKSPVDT
Lysosomal acid glucosylceramidase (Homo sapiens), sequence (P04062 whole entry, looked up): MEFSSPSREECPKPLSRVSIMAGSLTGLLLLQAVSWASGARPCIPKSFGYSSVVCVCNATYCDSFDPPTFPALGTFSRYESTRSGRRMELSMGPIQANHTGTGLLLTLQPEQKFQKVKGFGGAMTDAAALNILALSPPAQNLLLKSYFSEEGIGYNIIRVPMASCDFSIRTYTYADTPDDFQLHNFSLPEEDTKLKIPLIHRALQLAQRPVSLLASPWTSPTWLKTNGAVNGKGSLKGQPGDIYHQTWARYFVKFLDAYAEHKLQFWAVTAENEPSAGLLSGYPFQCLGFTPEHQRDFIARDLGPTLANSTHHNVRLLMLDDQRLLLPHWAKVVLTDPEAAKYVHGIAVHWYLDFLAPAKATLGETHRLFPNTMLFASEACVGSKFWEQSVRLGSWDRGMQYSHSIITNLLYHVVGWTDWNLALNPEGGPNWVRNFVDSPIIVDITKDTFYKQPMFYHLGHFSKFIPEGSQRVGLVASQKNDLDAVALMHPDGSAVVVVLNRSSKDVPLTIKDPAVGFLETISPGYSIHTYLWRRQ
Glucocorticoid receptor (Homo sapiens), sequence (P04150 whole entry, looked up, the tested form may be a part): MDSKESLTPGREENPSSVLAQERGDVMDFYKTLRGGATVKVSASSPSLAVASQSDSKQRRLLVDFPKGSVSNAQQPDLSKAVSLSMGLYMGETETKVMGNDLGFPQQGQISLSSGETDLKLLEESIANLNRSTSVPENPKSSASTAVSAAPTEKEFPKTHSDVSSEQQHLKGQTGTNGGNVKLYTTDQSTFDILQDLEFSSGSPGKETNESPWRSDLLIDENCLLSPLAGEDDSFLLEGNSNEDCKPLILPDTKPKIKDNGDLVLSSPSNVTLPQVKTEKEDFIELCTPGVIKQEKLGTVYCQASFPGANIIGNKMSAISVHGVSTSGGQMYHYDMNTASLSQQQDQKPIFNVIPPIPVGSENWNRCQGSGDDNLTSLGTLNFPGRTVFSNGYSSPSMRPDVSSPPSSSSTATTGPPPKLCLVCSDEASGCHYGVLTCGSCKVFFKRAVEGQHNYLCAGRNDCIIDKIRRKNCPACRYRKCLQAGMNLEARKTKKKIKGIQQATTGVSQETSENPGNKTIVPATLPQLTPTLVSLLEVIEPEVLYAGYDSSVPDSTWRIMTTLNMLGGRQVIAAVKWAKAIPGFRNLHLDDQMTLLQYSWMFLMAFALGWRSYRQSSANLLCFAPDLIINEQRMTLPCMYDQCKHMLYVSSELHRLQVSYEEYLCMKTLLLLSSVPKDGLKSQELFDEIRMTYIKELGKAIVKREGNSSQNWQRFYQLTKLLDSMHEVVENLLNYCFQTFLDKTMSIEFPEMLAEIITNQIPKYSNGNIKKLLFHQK
Cytochrome P450 1A2 (Homo sapiens), sequence (P05177 whole entry, looked up): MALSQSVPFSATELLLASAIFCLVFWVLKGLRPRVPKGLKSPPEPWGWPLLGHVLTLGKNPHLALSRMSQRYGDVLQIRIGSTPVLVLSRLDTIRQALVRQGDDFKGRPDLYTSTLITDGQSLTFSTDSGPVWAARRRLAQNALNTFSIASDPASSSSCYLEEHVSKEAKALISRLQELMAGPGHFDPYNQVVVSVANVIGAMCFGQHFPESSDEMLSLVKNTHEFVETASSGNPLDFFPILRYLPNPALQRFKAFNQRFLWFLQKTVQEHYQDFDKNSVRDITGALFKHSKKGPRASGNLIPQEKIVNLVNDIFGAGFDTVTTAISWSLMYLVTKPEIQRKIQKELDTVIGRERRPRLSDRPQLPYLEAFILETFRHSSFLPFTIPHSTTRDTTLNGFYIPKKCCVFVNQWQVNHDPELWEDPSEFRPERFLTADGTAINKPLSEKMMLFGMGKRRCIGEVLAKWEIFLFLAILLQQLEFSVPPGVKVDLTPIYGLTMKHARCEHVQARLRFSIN
Cytochrome P450 3A4 (Homo sapiens), sequence (P08684 whole entry, looked up): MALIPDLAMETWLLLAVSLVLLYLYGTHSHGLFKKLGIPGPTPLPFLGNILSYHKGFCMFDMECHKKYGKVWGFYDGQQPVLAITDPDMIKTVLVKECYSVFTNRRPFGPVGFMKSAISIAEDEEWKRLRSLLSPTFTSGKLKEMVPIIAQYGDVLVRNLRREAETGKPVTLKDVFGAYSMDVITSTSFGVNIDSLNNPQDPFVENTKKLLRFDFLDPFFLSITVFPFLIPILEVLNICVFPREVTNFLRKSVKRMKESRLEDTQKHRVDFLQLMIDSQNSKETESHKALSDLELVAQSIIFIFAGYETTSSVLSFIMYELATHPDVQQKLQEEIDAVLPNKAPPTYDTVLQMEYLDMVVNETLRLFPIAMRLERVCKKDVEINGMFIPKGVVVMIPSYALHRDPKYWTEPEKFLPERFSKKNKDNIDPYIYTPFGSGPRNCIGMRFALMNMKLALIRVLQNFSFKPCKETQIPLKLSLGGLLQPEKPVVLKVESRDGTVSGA
Cytochrome P450 2C19 (Homo sapiens), sequence (P33261 whole entry, looked up): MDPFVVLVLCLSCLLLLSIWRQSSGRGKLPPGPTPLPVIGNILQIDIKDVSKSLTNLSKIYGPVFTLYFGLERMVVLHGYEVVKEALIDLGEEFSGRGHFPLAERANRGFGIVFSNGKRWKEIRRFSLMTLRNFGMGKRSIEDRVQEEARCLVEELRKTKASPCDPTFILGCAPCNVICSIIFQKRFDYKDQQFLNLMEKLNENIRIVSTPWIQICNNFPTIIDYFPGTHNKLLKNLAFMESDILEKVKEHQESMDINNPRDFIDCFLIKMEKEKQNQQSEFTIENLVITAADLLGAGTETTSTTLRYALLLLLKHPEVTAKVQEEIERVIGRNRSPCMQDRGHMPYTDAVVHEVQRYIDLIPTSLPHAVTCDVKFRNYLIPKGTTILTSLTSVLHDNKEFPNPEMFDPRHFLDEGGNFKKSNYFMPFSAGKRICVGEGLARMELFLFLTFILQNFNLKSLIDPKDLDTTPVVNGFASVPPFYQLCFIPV
Cytochrome P450 2C9 (Homo sapiens), sequence (P11712 whole entry, looked up): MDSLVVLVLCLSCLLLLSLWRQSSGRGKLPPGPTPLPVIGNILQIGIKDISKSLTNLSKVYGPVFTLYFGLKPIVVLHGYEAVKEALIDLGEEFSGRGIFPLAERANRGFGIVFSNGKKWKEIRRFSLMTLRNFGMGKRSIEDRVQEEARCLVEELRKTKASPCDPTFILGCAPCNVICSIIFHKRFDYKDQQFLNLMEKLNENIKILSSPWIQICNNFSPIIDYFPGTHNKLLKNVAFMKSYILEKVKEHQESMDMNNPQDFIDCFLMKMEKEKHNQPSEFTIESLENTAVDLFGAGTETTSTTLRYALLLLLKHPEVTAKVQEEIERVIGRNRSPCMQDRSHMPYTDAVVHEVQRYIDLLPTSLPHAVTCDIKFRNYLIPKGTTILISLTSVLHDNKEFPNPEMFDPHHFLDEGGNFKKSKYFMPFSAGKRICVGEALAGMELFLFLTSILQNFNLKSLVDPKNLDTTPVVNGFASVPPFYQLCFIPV

SMILES	Potency [1] [µM]	activity change, negative = inhibition [2] [%]	Potency [3] [µM]	Potency [4]	Potency [5]	Potency [6]	Potency [7]	Potency [8]	Potency [9]	activity change, negative = inhibition [10] [%]	activity, negative = inhibition [11] [%]	Potency [12] [µM]	activity change, negative = inhibition [9]
O=C(c1ccc([N+](=O)[O-])cc1)[C@@H](Br)[C@@H](Br)c1ccnc2ccccc12	> 11.4	-11.4	> 46	inactive	inactive	3.16 µM (active)	inactive	1.26 µM (active)	–	–	–	–	–
CC(C)[C@H](Sc1nc(N)nc2nc[nH]c12)C(=O)O	> 11.4	–	> 46	inactive	inactive	–	–	–	0.316 µM (active)	9.06	14.2	> 9.22	–
OC[C@@H]1O[C@@H](N2CCN([C@@H]3O[C@@H](CO)[C@@H](O)[C@H](O)[C@H]3O)CC2)[C@@H](O)[C@H](O)[C@H]1O	> 11.4	–	> 46	inactive	inactive	–	–	–	–	-2.18	-5.46	> 9.22	-9.7% [at 2.29 µM]
